# According to the supplement of paper PMC9950053:
# Where a name gives a salt, the structure may show the parent alone.
# Tested on: Danio rerio larvae (5 dpf)
# Test: habituation (activity change first vs second 5 min of 1-s interval sound, period 17) minus DMSO control (percentage points); higher = larger habituation measure than DMSO larvae
# Settings: 10 µM; exposure time: 3 h pre-incubation + 3 h imaging
# Description: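 Wild-type 5 dpf zebrafish larvae (n=48 per drug, 96-well plates, 28.5 °C) were exposed to Tocris FDA-approved library compounds at 10 µM (0.1% DMSO) for 3 h before and 3 h during imaging. Images were taken every 6 s during visual (moving coloured lines) and acoustic stimuli, and larvae were tracked with the DeepLabCut-based Z-LaP Tracker. Each behavioural measure is the treated-group mean minus the DMSO vehicle control mean (n=844), in percentage points. This mapping covers compounds with 4-character plate codes.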
row,Structure (SMILES),habituation
1,CC(C)c1nc(N(C)S(C)(=O)=O)nc(-c2ccc(F)cc2)c1/C=C/[C@@H](O)C[C@@H](O)CC(=O)O [Rosuvastatin calcium],1.27
2,N[C@@H]1[C@H]2CN(c3nc4c(cc3F)c(=O)c(C(=O)O)cn4-c3ccc(F)cc3F)C[C@@H]12 [Trovafloxacin mesylate],-4.07
3,C=C1[C@H](CO)[C@@H](O)C[C@@H]1n1cnc2c(=O)[nH]c(N)nc21 [Entecavir],1.2
4,CCCCCCCCc1ccc(CCC(N)(CO)CO)cc1,-0.454
5,Cc1cccc(C)c1OCC(C)N (stereo not given) [Mexiletine hydrochloride],6.36
6,Clc1ccccc1C(c1ccccc1)(c1ccccc1)n1ccnc1 [Clotrimazole],-2.1
7,CC(=O)S[C@@H]1CC2=CC(=O)CC[C@]2(C)[C@H]2CC[C@@]3(C)[C@@H](CC[C@@]34CCC(=O)O4)[C@H]12 [Spironolactone],2.5
8,Nc1ccn([C@@H]2O[C@H](CO)[C@@H](O)C2(F)F)c(=O)n1 [Gemcitabine hydrochloride],-1.55
9,OC(CNCC(O)C1CCc2cc(F)ccc2O1)C1CCc2cc(F)ccc2O1 (stereo not given) [Nebivolol hydrochloride],-10.1
10,CCCc1nc(C(C)(C)O)c(C(=O)O)n1Cc1ccc(-c2ccccc2-c2nnn[nH]2)cc1 [Olmesartan],2.6
11,CC(C)(C#N)c1cc(Cn2cncn2)cc(C(C)(C)C#N)c1 [Anastrozole],6.46
12,CN(C)CCc1c[nH]c2ccc(Cn3cncn3)cc12 [Rizatriptan benzoate],-1.58
13,CCOc1nc2cccc(C(=O)O)c2n1Cc1ccc(-c2ccccc2-c2nnn[nH]2)cc1 [Candesartan],5.98
14,Cn1cnc([N+](=O)[O-])c1Sc1ncnc2[nH]cnc12 [Azathioprine],-3.52
15,Nc1ncn([C@H]2C[C@H](O)[C@@H](CO)O2)c(=O)n1 [Decitabine],7.42
16,C[C@H]1C[C@@H]2[C@H]([C@@H](O)C[C@@]3(C)[C@H]2CC[C@]3(O)C(=O)CO)[C@@]2(C)C=CC(=O)C=C12 [Methylprednisolone],0.909
17,Nc1nc2c(ncn2COCCO)c(=O)[nH]1 [Acyclovir],2.18
18,COc1cccc2c1C(=O)c1c(O)c3c(c(O)c1C2=O)C[C@@](O)(C(=O)CO)C[C@@H]3O[C@H]1C[C@H](N)[C@H](O)[C@H](C)O1 [Doxorubicin hydrochloride],0.248
19,CCCCCOC(=O)Nc1nc(=O)n([C@@H]2O[C@H](C)[C@@H](O)[C@H]2O)cc1F [Capecitabine],-3.27
20,CN1CC[C@@H](NC(=O)Nc2ccc(C#N)cc2)C[C@@H]1c1nc2ccccc2[nH]1,-0.504

row,Structure (SMILES),habituation
1,CN(CCOc1ccc(NS(C)(=O)=O)cc1)CCc1ccc(NS(C)(=O)=O)cc1 [Dofetilide],5.62
2,COc1ccc(Cl)cc1C(=O)NCCc1ccc(S(=O)(=O)NC(=O)NC2CCCCC2)cc1 [Glibenclamide],0.59
3,CCOc1ccccc1OCCN[C@H](C)Cc1ccc(OC)c(S(N)(=O)=O)c1 [Tamsulosin hydrochloride],1.59
4,CC(C)c1ccc2oc3nc(N)c(C(=O)O)cc3c(=O)c2c1 [Amlexanox],-2.56
5,Cc1cc(C2CCCCC2)n(O)c(=O)c1 [Ciclopirox],-2.51
6,O=C(c1ccc(OCCN2CCCCC2)cc1)c1c(-c2ccc(O)cc2)sc2cc(O)ccc12 [Raloxifene hydrochloride],-3.07
7,NC(=O)c1ncn([C@@H]2O[C@H](CO)[C@@H](O)[C@H]2O)n1 [Ribavirin],0.859
8,Cc1ccc(O)c([C@H](CCN(C(C)C)C(C)C)c2ccccc2)c1 [Tolterodine L-tartrate],-5.86
9,CC(=O)O[C@H]1C(=O)[C@@]2(C)[C@H]([C@H](OC(=O)c3ccccc3)[C@]3(O)C[C@H](OC(=O)[C@H](O)[C@@H](NC(=O)c4ccccc4)c4ccccc4)C(C)=C1C3(C)C)[C@]1(OC(C)=O)CO[C@@H]1C[C@@H]2O [Taxol],-3.28
10,Cc1cccc(CN2CCN(C(c3ccccc3)c3ccc(Cl)cc3)CC2)c1 (stereo not given) [Meclizine dihydrochloride],-12.4
11,CC/C(=C(\c1ccccc1)c1ccc(OCCN(C)C)cc1)c1ccccc1 [Tamoxifen citrate],-7.1
12,CC(C)Nc1cccnc1N1CCN(C(=O)c2cc3cc(NS(C)(=O)=O)ccc3[nH]2)CC1 [Delavirdine mesylate],-5.18
13,O=c1[nH]c(=O)n([C@H]2C[C@H](O)[C@@H](CO)O2)cc1C(F)(F)F [Trifluorothymidine],6.83
14,COC(c1ccccc1)(c1ccccc1)[C@H](Oc1nc(C)cc(C)n1)C(=O)O [Ambrisentan],4.59
15,Cn1nnc2c(C(N)=O)ncn2c1=O [Temozolomide],4.81
16,CCN(CC)CCNC(=O)c1c(C)[nH]c(/C=C2\C(=O)Nc3ccc(F)cc32)c1C [Sunitinib malate],5.06
17,O=C(O)CCCc1ccccc1 [Sodium 4-Phenylbutyrate],-2.16
18,Cc1ccc(NC(=O)c2ccc(CN3CCN(C)CC3)cc2)cc1Nc1nccc(-c2cccnc2)n1 [Imatinib mesylate],1.88
19,Nc1nc(NC2CC2)c2ncn([C@H]3C=C[C@@H](CO)C3)c2n1 [Abacavir hemisulfate],3.13
20,CCCCC(=O)N(Cc1ccc(-c2ccccc2-c2nnn[nH]2)cc1)[C@H](C(=O)O)C(C)C [Valsartan],2.48
